Test results published in PubChem BioAssay (NCATS).
Inconclusive results are not listed. Values without a mark were called inactive. The source made the active and inactive calls. Calls come from the whole dose curve; as a rule, active = well fitted inhibition curve with a large enough effect; inconclusive = small, poorly fitted or top-dose-only effect; inactive = flat fitted curve, though single readings scatter.

Tested on: CRL-7250
Assay: Cytotoxic Profiling of Annotated Libraries Using Quantitative High-Throughput Screening (AID 1296008); note: nearly all actives have a fitted effect of over 60% in size
Conditions: Five cell lines viability, CellTiter-Glo ATP luminescence, 48-72 h; max response: active compounds read low
How it was run: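 Cells exposed to compounds for 48 or 72 hr at 37 degrees Celsius. Viability read as ATP-coupled luminescence with CellTiter-Glo after 10 min at room temperature.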
% is set by controls: 0 for no effect and ±100 for the full control effect.

With `CC1(C)C2CC=C(COC3OC(COC4OCC(O)(CO)C4O)C(O)C(O)C3O)C1C2` (stereo not given) the outcome was “inactive”.
In the case of `CC1(C)CC[C@]2(C(=O)O[C@@H]3O[C@H](CO)[C@@H](O)[C@H](O)[C@H]3O)CC[C@]3(C)C(=CCC4[C@@]5(C)C[C@@H](O)[C@H](O)[C@](C)(C=O)C5CC[C@]43C)[C@@H]2[C@@H]1O` (stereo not given in full), the outcome is reported as “inactive”.

Compared with `COc1cc(C)c(C(=O)O[C@H]2[C@@H](OC(C)=O)[C@H](n3ccc(=O)[nH]c3=O)O[C@@H]2CO)c(OC)c1`, `COc1cc(O)cc(/C=C/c2ccc(O[C@@H]3O[C@H](CO)[C@@H](O)[C@H](O)[C@H]3O)cc2)c1` is higher in max response: -2.01% for the first, -0.761% for the second.

Compared with `CC(=O)CC1CCC(C(C)C(=O)OCC(O)CO)O1` (stereo not given), `C=C1C(=O)OC2/C=C(\CO)CC/C=C(\C=O)CC(OC(=O)CC(C)C)C12` (stereo not given) is lower in max response: 2.08% for the first, -22.7% for the second.

Compared with `C=C1C(OC(=O)/C(C)=C\C)[C@@]23CCC4[C@@](C)(CCC[C@@]4(C)C(=O)O)C2CC[C@H]1C3OC(C)=O` (stereo not given in full), `CC1(C)CC[C@]2(C(=O)O[C@@H]3O[C@H](CO)[C@@H](O)[C@H](O)[C@H]3O)CC[C@]3(C)C(=CCC4[C@@]5(C)C[C@@H](O)[C@H](O)C(C)(C)C5CC[C@]43C)C2[C@@H]1O` (stereo not given in full) is higher in max response: -2.82% for the first, 0.543% for the second.

First: O=C(O)CC(=O)OC[C@H]1O[C@@H](Oc2ccc3c(c2)OC[C@H]2c4cc5c(cc4O[C@@H]32)OCO5)[C@H](O)[C@@H](O)[C@@H]1O
Second: CC(C)(C)NC(=O)[C@@H](c1cccnc1)N(C(=O)c1ccco1)c1ccc(C(C)(C)C)cc1
The max response of the first is lower: -24.1% for the first, 4.34% for the second.
